Bioassay records from PubChem.
12-LOX inh = Primary qHTS assay for inhibitors of human arachidonate 12S-lipoxygenase (ALOX12): Round 2; Polyunsaturated fatty acid lipoxygenase ALOX12 (Homo sapiens), P18054; hit rate 1.1% among 580,000; AID 1671190, 2021; purified 12hLO, xylenol orange hydroperoxide absorbance; Potency, µM (highest dose often 108 µM), without a hit: at the highest dose activity change, negative = inhibition, hits mostly inhibitors; note: % is set by controls: 0 for no effect and ±100 for the full control effect
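Purified human 12hLO at 150 nM in 25 mM Hepes, 0.01% Triton X-100, pH 7.0, preincubated 15 min at room temperature with compound. Reaction started with 40 uM arachidonic acid, 30 min at room temperature. Hydroperoxide measured by Fe-xylenol orange, 573/405 nm absorbance ratio.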
JMJD2A Tudor inh = qHTS Assay for Inhibitors of JMJD2A-Tudor Domain | Lysine-specific demethylase 4A (Homo sapiens), O75164 | AlphaScreen JMJD2A-Tudor / H3K4me3 peptide binding | Potency, µM (series often up to 114 µM), without a hit: at the highest dose activity change, negative = inhibition, actives largely listed as inhibitors | hit rate 4.4% among 390,000; note: % is set by controls: 0 for no effect and ±100 for the full control effect; nearly all actives have a fitted effect of over 50% in size
G9a block = qHTS Assay for Inhibitors of Histone Lysine Methyltransferase G9a | AID 504332, 2011 | Histone-lysine N-methyltransferase EHMT2 (Homo sapiens), Q96KQ7 | hit rate 8.8% among 350,000 | Potency, µM (titrated, usually from 102 µM), for the others: at the top dose activity, negative = inhibition, hits mostly inhibitors | G9a H3K9 monomethylation, AlphaScreen, 2 h; note: % is set by controls: 0 for no effect and ±100 for the full control effect; nearly all actives have a fitted effect of over 75% in size
Target sequence (Q96KQ7 913-1193 limits assumed): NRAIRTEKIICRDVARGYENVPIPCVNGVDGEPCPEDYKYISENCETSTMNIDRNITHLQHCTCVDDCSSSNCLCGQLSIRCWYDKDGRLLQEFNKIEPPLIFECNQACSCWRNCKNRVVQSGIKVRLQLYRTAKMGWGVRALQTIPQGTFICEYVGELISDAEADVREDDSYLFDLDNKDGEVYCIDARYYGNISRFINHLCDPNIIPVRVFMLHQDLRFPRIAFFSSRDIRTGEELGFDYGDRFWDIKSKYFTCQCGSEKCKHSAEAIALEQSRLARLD
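G9a (20 nM) preincubated 15 min RT with compounds, then 500 nM biotinylated H3K9 peptide and 20 uM SAM added; 2 h RT reaction. Monomethyl-H3K9 product detected by AlphaScreen with anti-H3K9me1 antibody, streptavidin donor and anti-rabbit IgG acceptor beads.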
BAZ2B block = qHTS Assay for Inhibitors of BAZ2B; Bromodomain adjacent to zinc finger domain protein 2B (Homo sapiens), Q9UIF8; AlphaScreen BAZ2B-H3K14Ac peptide displacement; Potency, µM (highest dose often 114 µM), for inactives: at the highest dose activity change, negative = inhibition, actives largely listed as inhibitors; hit rate 4.4% among 360,000; note: % is set by controls: 0 for no effect and ±100 for the full control effect; nearly all actives have a fitted effect of over 60% in size
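BAZ2B (50 nM) with biotin-H3(5-23)K14Ac peptide (50 nM) in PBS pH 7.4, 0.01% Tween-20, preformed 30 min, then compound 30 min at room temperature; top concentration 110uM. AlphaScreen streptavidin donor/nickel chelate acceptor beads (10 ug/mL final), 20 min dark, signal read.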
Sfp inh = qHTS Assay for Inhibitors of Bacillus subtilis Sfp phosphopantetheinyl transferase (PPTase); 4'-phosphopantetheinyl transferase ffp (Bacillus subtilis), Q9F4F7; AID 1490, 2009; Potency, µM, for inactives: largest response in the series, negative = inhibition, most hits filed as inhibitors; hit rate 3.5% among 310,000; Biochemical Sfp PPTase activity, qHTS;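 note: the enzyme is Sfp with the accession as filed and its product quenches rhodamine fluorescence; 0% = enzyme reaction without inhibitor and -100% = no enzyme wells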
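Fluorescence-quenching assay: 15 nM Sfp-PPTase preincubated 15 min at room temperature with compound, then 5 uM rhodamine-CoA and 12.5 uM BHQ-2-labelled YbbR peptide added. Fluorescence (ex 525/em 598 nm) read at start and after 30 min; difference gives rate.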
HP1b binding inh = HTS for Inhibitors of HP1-beta Chromodomain Interactions with Methylated Histone Tails; Chromobox protein homolog 1 (Homo sapiens), P83916; AlphaScreen HP1-beta / biotin-H3K9me3 peptide binding; Potency, µM (doses to about 114 µM), inactives show top-dose activity change, negative = inhibition, most hits filed as inhibitors; hit rate 0.56% among 390,000; note: nearly all actives have a fitted effect of over 70% in size
Target sequence (P83916 whole entry, looked up): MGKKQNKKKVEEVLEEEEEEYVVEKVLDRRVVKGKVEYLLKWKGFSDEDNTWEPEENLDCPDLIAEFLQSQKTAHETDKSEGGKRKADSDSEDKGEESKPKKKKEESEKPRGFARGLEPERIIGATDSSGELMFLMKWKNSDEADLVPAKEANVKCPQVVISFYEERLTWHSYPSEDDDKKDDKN
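Compound inhibition of the preformed complex between 50 nM HP1-beta and 50 nM biotinylated H3K9me3 peptide was read by AlphaScreen. Buffer was PBS pH 7.4 with 0.01% Tween-20. Incubations ran 30 min at room temperature, with 10 ug/mL donor/acceptor beads.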
Numbers without * were called inactive; ! = not active in a repeat; [ ] = dose if it differs, or a comment. Shown are actives, neighbours in structure and some others; about 8.7% of the full set was active somewhere. Calls come from the whole dose curve; as a rule, active = well fitted curve in the direction sought with a large enough effect; inconclusive = small, poorly fitted or top-dose-only effect, or another doubt; inactive = no such curve, though single readings can be large; an effect the other way counts as inactive or inconclusive. Potency is the fitted concentration of half-maximal effect.

Screening O=[N+]([O-])c1cccc(C([O-])=C(C(=S)Nc2cccc3ccccc23)[n+]2ccccc2)c1 returned 12-LOX inh -36.8%, JMJD2A Tudor inh inconclusive and HP1b binding inh inconclusive.
CCN1CCN(C(=S)NCC2CCCO2)CC1 (stereo not drawn) was read as 12-LOX inh -29.1%, JMJD2A Tudor inh 7.94µM*, G9a block 39.8µM*, BAZ2B block 50.1µM*, Sfp inh -21.6% and HP1b binding inh inconclusive.
COc1cc(C#Cc2c(-c3cncn3C)n(C)c3ccc(-c4cnc(OC)nc4)cc23)cc(OC)c1 was read as 12-LOX inh 4.9%, JMJD2A Tudor inh inconclusive, G9a block 6.5%[0.501 µM], BAZ2B block 50.1µM* and HP1b binding inh 6.7%.
For Cc1cc(CNS(=O)(=O)c2ccc3c(c2)CCN(C(=O)C(O)C(C)C)C3)no1 (stereo not drawn) the results were 12-LOX inh 5.0%.
Screening CC(=O)Oc1ccc(C(=O)OCC(=O)c2c(N)n(C)c(=O)n(C)c2=O)cc1OC(C)=O returned 12-LOX inh -13.2%, JMJD2A Tudor inh 8.9%, G9a block 50.1µM*, BAZ2B block -24.6%, Sfp inh 18.4% and HP1b binding inh 21.5%.
`CN(C)CC/C=C1/c2cc(F)ccc2Sc2ccc(Cl)cc21` gave 12-LOX inh 0.0%, JMJD2A Tudor inh inconclusive and HP1b binding inh -13.1%.
`O=C1CCN(Cc2cccnc2)CCCC(C(=O)N2CCOCC2)CCN1` (stereo not drawn) gave 12-LOX inh 63.4%.
Cc1ccc(NC(=O)N[C@@H]2C=C(C(=O)N[C@@H](Cc3cccs3)C(N)=O)C[C@@H](O)[C@@H]2O)cc1 was read as 12-LOX inh 10.7%.
For Nc1cc(=O)[nH]c(SCC(=O)Nc2cc([N+](=O)[O-])ccc2Cl)n1 the results were 12-LOX inh -24.5%, JMJD2A Tudor inh inconclusive, G9a block 11.2%, BAZ2B block -20.2%, Sfp inh 11.5% and HP1b binding inh inconclusive.
For CC(=O)c1nnn(-c2nc(N3CCCC3)nc(N3CCCC3)n2)c1C the results were 12-LOX inh 52.2%.
CC1(C)Cc2c(c(-c3ccco3)nc3sc4c(NCCN5CCOCC5)ncnc4c23)CO1 was read as 12-LOX inh 22.1%, JMJD2A Tudor inh -26.2%, G9a block 17.8µM*, BAZ2B block -1.7%, Sfp inh -4.2% and HP1b binding inh -4.3%.
`CCOc1ccc(C(=O)N(Cc2cccc(Cl)c2)c2ccccn2)cc1` gave 12-LOX inh 6.9%.
For O=[N+]([O-])c1ccccc1Nc1nc(-c2cccnc2)cs1 the results were 12-LOX inh -8.9%, JMJD2A Tudor inh 35.5µM*, G9a block inconclusive, BAZ2B block 14.1µM*, Sfp inh -5.7% and HP1b binding inh inconclusive.
Screening Cc1[nH]c2ccccc2c1Cc1n[nH]c(=S)o1 returned 12-LOX inh inconclusive, JMJD2A Tudor inh 79.4µM*, G9a block 8.91µM*, BAZ2B block -12.4%, Sfp inh 7.7% and HP1b binding inh 10.3%.
Screening Cn1c(SCc2cccc(F)c2)nnc1-c1ccccn1 returned 12-LOX inh -8.9%, JMJD2A Tudor inh 79.4µM*, G9a block 0.7%[59 µM], BAZ2B block 70.8µM*, Sfp inh 9.5% and HP1b binding inh 18.5%.
NOCC(=O)O was read as 12-LOX inh 2.7%, JMJD2A Tudor inh 22.4µM*, G9a block 5.97µM*!, BAZ2B block inconclusive and HP1b binding inh 16.1%.
`O=C1NCc2ccccc2CC12CCCN(Cc1ccnc3ccccc13)C2` (stereo not drawn) gave 12-LOX inh 22.4µM*.
ClCC1=Nc2cccc3cccc(c23)N1 was read as G9a block inconclusive, BAZ2B block 79.4µM* and Sfp inh 63.1µM*.
For COc1ccc(N2CCN(S(=O)(=O)c3c(C)[nH]c(C)c3C(=O)N3CCCCC3)CC2)cc1 the results were 12-LOX inh -0.3%, JMJD2A Tudor inh -22.1%, G9a block inconclusive, BAZ2B block inconclusive, Sfp inh 7.8% and HP1b binding inh 19.5%.
For CCOC(=O)c1[nH]c(C)c(C)c1C the results were 12-LOX inh -21.8%, JMJD2A Tudor inh 79.4µM*, G9a block 31.6%[12.7 µM], BAZ2B block inconclusive, Sfp inh 5.4% and HP1b binding inh -33.2%.
For COc1ccc(CCN2CCCC(CN(C)C(=O)c3ccoc3C)C2)cc1 (stereo not drawn) the results were 12-LOX inh 373.2%, JMJD2A Tudor inh -11.8%, G9a block -2.4%, BAZ2B block inconclusive, Sfp inh 9.8% and HP1b binding inh 1.5%.
For c1ccc(Cn2ncc3c(NCc4ccco4)ncnc32)cc1 the results were 12-LOX inh -19.3%, JMJD2A Tudor inh inconclusive, G9a block 44.7µM*, BAZ2B block 79.4µM*, Sfp inh -11.4% and HP1b binding inh 21.1%.
For CCN(CC)C(=O)CSc1nc(N)c(C(=O)Nc2ccc(OC)cc2)s1 the results were 12-LOX inh 23.2%, JMJD2A Tudor inh -27.0%, G9a block -4.8%[59 µM], BAZ2B block -23.6%, Sfp inh 0.8% and HP1b binding inh 10.3%.
For O=C(Cc1ccc(F)cc1)N1CCOCC1 the results were 12-LOX inh 13.4%, JMJD2A Tudor inh -2.8%, G9a block -3.0%, BAZ2B block 9.6%, Sfp inh 20.2% and HP1b binding inh 26.8%.
For Cc1c2c(=O)n(-c3ccc(F)cc3)[nH]c2cc(=O)n1Cc1ccccc1 the results were 12-LOX inh 11.2µM*.
For CCCCC(c1nnnn1CC1CCCO1)N1CCN(c2nc3ccccc3s2)CC1 (stereo not drawn) the results were 12-LOX inh inconclusive, JMJD2A Tudor inh -17.8%[11.4 µM], G9a block 28.2µM*, BAZ2B block 50.1µM*, Sfp inh -9.8% and HP1b binding inh 61.5%.
Cc1ccc(C2C(C#N)=C(N)Oc3c2c(=O)n(C)c(=O)n3C)cc1 (stereo not drawn) was read as 12-LOX inh 11.8%, JMJD2A Tudor inh -3.4%, G9a block inconclusive, BAZ2B block -2.1%, Sfp inh -3.5% and HP1b binding inh 26.3%.
